# From PubChem BioAssay (Tox21)
# Several values for one entry are separate records, joined by “and”; a condition that tells them apart may be missing. Equal entries are not always repeated. Records with an inconclusive call do not appear. A call without a number means that no potency is given here. Some compounds were tested as several samples or in several runs, with calls that do not always agree. Activity calls are given as the source filed them. Calls come from the whole dose curve; as a rule, active = well fitted curve in the direction sought with a large enough effect in the repeat runs; inconclusive = weak or mixed curves; inactive = no such curve, though single readings can be large; an effect the other way counts as inactive or inconclusive.
# Test: qHTS assay to identify small molecule agonists of the peroxisome proliferator-activated receptor delta (PPARd) signaling pathway - cell viability counter screen (AID 743211); note: nearly all actives have a fitted effect of over 55% in size
# Settings: PPARd-bla HEK293H viability, CellTiter-Glo luminescence, 17 h; series mostly up to 62.6 µM; activity change, negative = cytotoxicity: at the top concentration
# In short: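 Counter screen for cytotoxicity run in parallel with the PPARd reporter screen. Beta-lactamase reporter HEK293H cells exposed to compounds 17 h; ATP-based CellTiter-Glo luminescence quantified viability.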
# Potency is the fitted concentration of half-maximal effect.
SMILES,Potency,"activity change, negative = cytotoxicity"
COc1ccc2c(c1)c(CC(=O)O)c(C)n2C(=O)c1ccc(Cl)cc1,inactive,
CC(O)(P(=O)(O)O)P(=O)(O)O,inactive,
COc1ccc(OC(F)(F)F)cc1CN[C@H]1CCCN[C@H]1c1ccccc1,43.6 µM (active),
Cn1c(=O)c2c(ncn2C)n(C)c1=O,inactive,
Nc1ccc(S(N)(=O)=O)cc1,inactive,
CN(C)CCOC(c1ccccc1)c1ccccc1,inactive,
O=C(O)c1ccccc1,inactive,
C/C=C/C=C/C(=O)O,inactive,
C[C@](N)(Cc1ccc(O)c(O)c1)C(=O)O,inactive,
F[B-](F)(F)F,inactive,
O=C1O[C@H]([C@@H](O)CO)C(O)=C1O,inactive,
O=C(O)CC(O)C(=O)O (centres undefined),inactive,
CC(=O)CC(c1ccccc1)c1c(O)c2ccccc2oc1=O (centres undefined),inactive,
NC(=O)n1c(O)c(C(=O)c2cccs2)c2cc(Cl)ccc21,,-7.02% (inactive)
CC(C)NCC(O)c1ccc(O)c(O)c1 (centres undefined),inactive,
C1CCC(C(CC2CCCCN2)C2CCCCC2)CC1 (centres undefined),26.6 µM (active),
NC(CO)(CO)CO,inactive,
CC(=O)Nc1c(I)c(NC(C)=O)c(I)c(C(=O)O)c1I,inactive,
CNNCc1ccc(C(=O)NC(C)C)cc1,inactive,
Nc1ccc2c(c1)CN1C(=O)c3ccccc3C1=N2,,-28.1% [at 29.1 µM] (inactive)
CC(C)c1c(C(=O)Nc2ccccc2)c(-c2ccccc2)c(-c2ccc(F)cc2)n1CC[C@@H](O)C[C@@H](O)CC(=O)O,inactive,
CN1CCC[C@H]1c1cccnc1,inactive,
CC(=O)CCC(=O)O,inactive,
CCCCCCc1ccc(O)cc1O,43.8 µM (active) and inactive,

# Test: qHTS assay to identify small molecule antagonists of the peroxisome proliferator-activated receptor delta (PPARd) signaling pathway - cell viability counter screen (AID 743213); note: nearly all actives have a fitted effect of over 50% in size
# Settings: PPARd-bla HEK293H viability, CellTiter-Glo luminescence, 17 h; series mostly up to 62 µM; viability change, negative = cytotoxic: at the top concentration
# In short: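 Luminescence from CellTiter-Glo, added after the bla read and incubated 30 min at room temperature, gives viability of HEK293H PPARd-bla cells exposed to compounds for 17 h at 37 C with 300 nM L165041.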
SMILES,Potency,"viability change, negative = cytotoxic"
COc1ccc2c(c1)c(CC(=O)O)c(C)n2C(=O)c1ccc(Cl)cc1,inactive,
CC(O)(P(=O)(O)O)P(=O)(O)O,inactive,
COc1ccc(OC(F)(F)F)cc1CN[C@H]1CCCN[C@H]1c1ccccc1,43.6 µM (active),
Cn1c(=O)c2c(ncn2C)n(C)c1=O,inactive,
Nc1ccc(S(N)(=O)=O)cc1,inactive,
CN(C)CCOC(c1ccccc1)c1ccccc1,inactive,
O=C(O)c1ccccc1,inactive,
C/C=C/C=C/C(=O)O,inactive,
C[C@](N)(Cc1ccc(O)c(O)c1)C(=O)O,inactive,
F[B-](F)(F)F,inactive,
O=C1O[C@H]([C@@H](O)CO)C(O)=C1O,inactive,
O=C(O)CC(O)C(=O)O (centres undefined),inactive,
CC(=O)CC(c1ccccc1)c1c(O)c2ccccc2oc1=O (centres undefined),inactive,
CC/C(=C(\c1ccccc1)c1ccc(OCCN(C)C)cc1)c1ccccc1,54.9 µM (active) and 17.5 µM (active),
C1=CC2C3C=CC(C3)C2C1 (centres undefined),,-15.4% [at 80.4 µM] (inactive)
C=C1CC[C@H](O)C/C1=C\C=C1/CCC[C@]2(C)[C@@H]([C@H](C)CCCC(C)C)CC[C@@H]12,43.2 µM (active),
CC(C)NCC(O)c1ccc(O)c(O)c1 (centres undefined),inactive,
NC(CO)(CO)CO,inactive,
CC(=O)Nc1c(I)c(NC(C)=O)c(I)c(C(=O)O)c1I,inactive,
CNNCc1ccc(C(=O)NC(C)C)cc1,inactive,
CC(C)c1c(C(=O)Nc2ccccc2)c(-c2ccccc2)c(-c2ccc(F)cc2)n1CC[C@@H](O)C[C@@H](O)CC(=O)O,inactive,
CCc1nc(N)nc(N)c1-c1ccc(Cl)cc1,,-24.8% (inactive)
CN1CCC[C@H]1c1cccnc1,inactive,
CC(=O)CCC(=O)O,inactive,
CCCCCCc1ccc(O)cc1O,,3.04% (inactive)

# Test: qHTS assay to identify small molecule agonists of the farnesoid-X-receptor (FXR) signaling pathway - cell viability counter screen (AID 743218); note: nearly all actives have a fitted effect of over 45% in size
# Settings: FXR-bla HEK293T viability, CellTiter-Glo luminescence, 16 h; series mostly up to 62.6 µM; viability change, negative = cytotoxic: at the top concentration
# In short: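 HEK 293T FXR-bla cells; 5 h pre-incubation, 16 h compound exposure at 37 C; LiveBLAzer substrate 2 h RT, then CellTiter-Glo 30 min RT, luminescence.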
SMILES,Potency,"viability change, negative = cytotoxic"
COc1ccc2c(c1)c(CC(=O)O)c(C)n2C(=O)c1ccc(Cl)cc1,inactive,
CC(O)(P(=O)(O)O)P(=O)(O)O,inactive,
COc1ccc(OC(F)(F)F)cc1CN[C@H]1CCCN[C@H]1c1ccccc1,43.6 µM (active),
Cn1c(=O)c2c(ncn2C)n(C)c1=O,inactive,
Nc1ccc(S(N)(=O)=O)cc1,inactive,
CN(C)CCOC(c1ccccc1)c1ccccc1,inactive,
O=C(O)c1ccccc1,inactive,
C/C=C/C=C/C(=O)O,inactive,
C[C@](N)(Cc1ccc(O)c(O)c1)C(=O)O,inactive,
F[B-](F)(F)F,inactive,
O=C1O[C@H]([C@@H](O)CO)C(O)=C1O,inactive,
O=C(O)CC(O)C(=O)O (centres undefined),inactive,
CC(=O)CC(c1ccccc1)c1c(O)c2ccccc2oc1=O (centres undefined),inactive,
NC(=O)n1c(O)c(C(=O)c2cccs2)c2cc(Cl)ccc21,,2.4% (inactive)
C=C1CC[C@H](O)C/C1=C\C=C1/CCC[C@]2(C)[C@@H]([C@H](C)CCCC(C)C)CC[C@@H]12,48.5 µM (active),
CC(C)NCC(O)c1ccc(O)c(O)c1 (centres undefined),inactive,
C1CCC(C(CC2CCCCN2)C2CCCCC2)CC1 (centres undefined),23.7 µM (active),
NC(CO)(CO)CO,inactive,
CC(=O)Nc1c(I)c(NC(C)=O)c(I)c(C(=O)O)c1I,inactive,
CNNCc1ccc(C(=O)NC(C)C)cc1,inactive,
Nc1ccc2c(c1)CN1C(=O)c3ccccc3C1=N2,,-29.4% [at 29.1 µM] (inactive)
CC(C)c1c(C(=O)Nc2ccccc2)c(-c2ccccc2)c(-c2ccc(F)cc2)n1CC[C@@H](O)C[C@@H](O)CC(=O)O,,-26.5% (inactive)
CN1CCC[C@H]1c1cccnc1,inactive,
CC(=O)CCC(=O)O,inactive,
CCCCCCc1ccc(O)cc1O,inactive,
